# IL-1B inflam inh – qHTS for Inhibitors of Inflammasome Signaling: IL-1-beta AlphaLISA Primary Screen; THP-1 LPS/ATP IL-1B secretion, AlphaLISA, 16 h; active compounds read low; activity change, % at 57.5 µM; 360,000 tested, 4.7% active; in the data active = activity change below about -50%; inconclusive = mostly about -30% to -49%
#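 Secreted IL-1B measured by AlphaLISA bead assay after 16 h compound exposure of THP-1 cells; compounds (final up to 57.5 uM) added 1 h before LPS (250 ng/mL) and ATP (1.25 mM) stimulation; lower signal means less secretion.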
# TDP1 cell noCPT – qHTS for Inhibitors of human tyrosyl-DNA phosphodiesterase 1 (TDP1): qHTS in cells in absence of CPT | DT40 Tdp1-/- hTDP1 cells, no CPT, ATP luminescence, 48 h | AID 686978, 2013 | 420,000 tested, 15% active | Potency, µM (top dose mostly 46.2 µM), inactives show at the top dose activity change, negative = growth inhibition, actives largely listed as inhibitors; note: potency is the fitted concentration of half-maximal effect; nearly all actives have a fitted effect of over 55% in size
#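 Camptothecin absent (DMSO only). Human TDP1-complemented DT40 knockout cells, 400 cells/well, 37 °C for minimum 48 hr; ATP measured via CellTiter-Glo, 30 min dark incubation, luminescence.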
# TDP1 inh – qHTS Assay for Inhibitors of Tyrosyl-DNA Phosphodiesterase (TDP1) | 350,000 tested, 0.28% active | Potency, µM (series often up to 130 µM), without a hit: at the top dose activity change, negative = inhibition, actives largely listed as inhibitors | recombinant TDP1, AlphaScreen DNA substrate cleavage | Tyrosyl-DNA phosphodiesterase 1 (Homo sapiens), Q9NUW8; note: potency is the fitted concentration of half-maximal effect; nearly all actives have a fitted effect of over 40% in size
# Target sequence (Q9NUW8 whole entry, looked up): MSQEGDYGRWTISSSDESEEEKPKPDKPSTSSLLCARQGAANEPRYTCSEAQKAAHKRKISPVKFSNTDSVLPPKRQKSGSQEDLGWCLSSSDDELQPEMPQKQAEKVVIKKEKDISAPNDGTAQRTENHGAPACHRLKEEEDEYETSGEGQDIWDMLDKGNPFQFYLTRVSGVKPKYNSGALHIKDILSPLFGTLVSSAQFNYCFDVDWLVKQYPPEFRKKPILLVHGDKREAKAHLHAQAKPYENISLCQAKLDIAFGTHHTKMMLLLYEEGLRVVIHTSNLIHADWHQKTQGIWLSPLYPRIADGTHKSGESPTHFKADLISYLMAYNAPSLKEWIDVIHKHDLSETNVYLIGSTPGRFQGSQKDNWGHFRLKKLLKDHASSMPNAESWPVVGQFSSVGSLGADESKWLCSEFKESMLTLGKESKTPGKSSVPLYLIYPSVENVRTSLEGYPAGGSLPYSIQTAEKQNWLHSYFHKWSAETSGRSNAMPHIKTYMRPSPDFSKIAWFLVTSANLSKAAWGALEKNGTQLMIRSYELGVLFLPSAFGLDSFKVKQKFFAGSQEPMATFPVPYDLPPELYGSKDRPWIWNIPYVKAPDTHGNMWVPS
#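 Enzyme-compound mixtures sat 15 min at room temperature, followed by a 5 min reaction with 15 nM final substrate and 10 min with AlphaScreen beads. Recombinant human Tdp1 was used at 1 nM final.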
# DT40 TDP1 CPT – qHTS for Inhibitors of human tyrosyl-DNA phosphodiesterase 1 (TDP1): qHTS in cells in presence of CPT | chicken DT40 Tdp1-/-;hTDP1 cells + 20 nM CPT, ATP luminescence, 48 h | Potency, µM (titrated, usually from 46.2 µM), for inactives: top-dose activity change, negative = growth inhibition, usual class: inhibitors | 420,000 tested, 12% active; note: potency is the fitted concentration of half-maximal effect; nearly all actives have a fitted effect of over 55% in size
#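 Chicken DT40 Tdp1-/- cells complemented with human TDP1, 400 cells/well, exposed to compounds plus 20 nM camptothecin for at least 48 h at 37 C; viability read as ATP content by CellTiter-Glo luminescence.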
# Six1-Eya2 blk – qHTS Assay for Inhibitors of the Six1/Eya2 Interaction | AlphaScreen GST-Six1/His-Eya2 binding, biochemical; active compounds read low | AID 651725, 2012 | 360,000 tested, 0.56% active | activity change, % (no concentration beside the values); in the data active = activity change below about -65%; inconclusive = mostly about -30% to -63%
#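 AlphaScreen luminescence read after one hour at 37 °C in darkness. Pin-transferred compounds met GST-Six1 and His-Eya2 protein (5X stock 250 nM/500 nM) plus glutathione donor and Ni-chelate acceptor beads (5X, 50 ug/mL).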
# CtBP-E1A blk – qHTS Assay for Inhibitors of the CtBP/E1A Interaction. 340,000 tested, 0.49% active. AID 651724, 2012. activity change, % (test concentration not listed). AlphaScreen GST-E1A/His-CtBP binding, 1536-well; active compounds read low. CtBP / adenovirus E1A interaction (AlphaScreen); in the data active = activity change below about -65%; inconclusive = mostly about -30% to -63%
#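 In 5 uL wells, 23 nL compound meets equimolar GST-E1A and His-CtBP (5X stock 125 nM each) for 2 h, 37 °C. Beads (5X, 50 ug/mL) then 1 h, 37 °C, dark.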
# * = called active by the depositor; ? = inconclusive; . = not tested or not shown. Rows were chosen to be rich in hits. Some 18% of all compounds tested hit in one or more screens of this group. Unless noted, calls come from the whole dose curve; as a rule, active = well fitted curve in the direction sought with a large enough effect; inconclusive = small, poorly fitted or top-dose-only effect, or another doubt; inactive = no such curve, though single readings can be large; an effect the other way counts as inactive or inconclusive. % is set by controls: 0 for no effect and ±100 for the full control effect.
SMILES,IL-1B inflam inh,TDP1 cell noCPT,TDP1 inh,DT40 TDP1 CPT,Six1-Eya2 blk,CtBP-E1A blk
COc1ccccc1OCC(=O)NNC(=O)C1CCN(c2ncnc3sc(C)c(C)c23)CC1,-7,13µM*,0%,?,-7,.
Cc1ccc(CN(Cc2cc3cc4c(cc3[nH]c2=O)OCCO4)Cc2nnnn2Cc2ccco2)cc1,?,?,.,?,-10,-19
CCCCCCNC(=O)c1c(O)c2ccccc2[nH]c1=O,-26,13µM*,-2%,?,12,-8
O=C(Nc1ccccc1C(=O)Nc1cccnc1)c1ccccc1,-12,?,0%,12%,1,-4
COc1ccc2oc(=Nc3cc(F)ccc3F)c(C(N)=O)cc2c1,-4,4.6µM*,-5%,4.1µM*,-7,-3
CCc1nc2ccccc2c(C(=O)OCc2nnc(-c3ccccc3)o2)c1C,2,?,-1%,18µM*,3,1
CN(c1ccccc1)S(=O)(=O)c1ccc(C(=O)N2CCN(c3ccccc3F)CC2)cc1,-11,?,0%,-25%,-1,.
CCOC(=O)c1c(N2CCN(c3ccccc3)CC2)cc(C)nc1C,58,?,.,?,4,.
BrC(/C=C\c1ccccc1)=N/Nc1nc(N2CCOCC2)nc(N2CCOCC2)n1,-6,10µM*,-5%,7.3µM*,-4,-3
COc1ccc2c(c1)Sc1ccccc1N2CCN(C)C,?,-23%,5%,?,?,?
Cc1ccc(Cn2c(SCC(=O)N3CC(=O)Nc4ccccc43)nc3ccccc3c2=O)cc1,0,?,3%,?,-5,0
COC(=O)C1=C(C)N(Cc2ccccc2)C(=O)N[C@H]1c1ccc(Br)cc1,-54*,7%,5%,2%,6,.
COCCn1c(=S)[nH]c2ncccc2c1=O,-2,-17%,4%,-2%,0,2
CCOc1ccccc1NC(=O)c1c(NCc2cccs2)sc2c1CCCCC2,.,21µM*,5%,?,.,.

# Screening data deposited in PubChem by National Center for Advancing Translational Sciences (NCATS).
